Experimental data taken from the antibiotic and cytotoxicity screens of Wong et al. (2023).
About 3,300 (8.5%) of roughly 39,000 compounds were called active. Only a selection was taken, and actives are over-represented in it overall.

Each compound was assayed on HepG2 (assay: cytotoxicity call (relative viability < 0.9)). Conditions: 10 µM.
In the case of `O=C1[O][Pt]2([NH][C@@H]3CCCC[C@H]3[NH]2)[O]C1=O`, the cytotoxicity call is reported as “inactive”. With `C[C@H]1C[C@@H]2CNC[C@@H]2O1` the cytotoxicity call was “inactive”. In the case of `CN1CCc2cc3c(cc2C1O)OCO3.Cl` (configuration not stated), the cytotoxicity call is reported as “inactive”. With `CC1OC(OC2CC(O)C3(CO)C4C(O)CC5(C)C(C6=CC(=O)OC6)CCC5(O)C4CCC3(O)C2)C(O)C(O)C1O.O.O.O.O.O.O.O.O` (configuration not stated) the cytotoxicity call was “active”. In the case of `CSC1=NN1c1cc(C)nc(N)n1`, the cytotoxicity call is reported as “inactive”. In the case of `COc1ccc(OC(=O)N(C)C[C@@H]2OCc3ccccc3-c3c(n(C)c4ccccc34)C(=O)N([C@@H](C)CO)C[C@@H]2C)cc1`, the cytotoxicity call is reported as “inactive”. `Cc1o[nH]c(=O)c1C[C@H](N)C(=O)O` was tested, and the cytotoxicity call was “inactive”. `C=C(C)c1cc2cc(C(C)=O)c(O)cc2o1` was tested, and the cytotoxicity call was “active”. In the case of `O=C1CNC[C@@H]2c3cccc(F)c3CCN12`, the cytotoxicity call is reported as “inactive”. For `NC(=O)c1cn([C@@H]2O[C@H](CO)[C@@H](O)[C@H]2O)c2ncnc(N)c12`, the cytotoxicity call was “active”. In the case of `COC(=O)[C@@]1(Cc2ccccc2CN=[N+]=[N-])N=C(c2ccc(OCCCO)cc2)O[C@H]1c1ccccc1N=[N+]=[N-]`, the cytotoxicity call is reported as “inactive”. For `C/C=C(\C)C(=O)O[C@H]1C[C@@H](OC(C)=O)[C@@]2(C(=O)OC)CO[C@H]3[C@@H](O)[C@@](C)([C@]45O[C@@]4(C)[C@H]4C[C@@H]5O[C@H]5OC=C[C@@]54O)[C@H]4[C@]1(CO[C@]4(O)C(=O)OC)[C@@H]32`, the cytotoxicity call was “inactive”. `CC(C)c1ccc2c(c1O)CCC1C3=C(CCC21C)C(=O)OC3` (configuration not stated) was tested, and the cytotoxicity call was “inactive”. For `Cc1nc(-c2ccc(-c3ccc(C(=O)N4CCc5cc6c(cc54)C4(CCN(C)CC4)CO6)cc3)c(C)c2)no1`, the cytotoxicity call was “active”. For `C=CC1CN2CCC1CC2C(O)c1ccnc2ccccc12` (configuration not stated), the cytotoxicity call was “inactive”. For `C1CNC[C@@H](N2CCCC2)C1`, the cytotoxicity call was “inactive”. With `CC(C)[C@@]1(NC(=O)[C@H]2C[C@@H]3c4cccc5[nH]cc(c45)C[C@H]3N(C)C2)O[C@@]2(O)[C@H]3CCCN3C(=O)[C@@H](Cc3ccccc3)N2C1=O` the cytotoxicity call was “inactive”. In the case of `C[C@@H]1CN([C@@H](C)CO)C(=O)CCCn2nncc2CO[C@@H]1CN(C)C(=O)Oc1ccc2ccccc2c1`, the cytotoxicity call is reported as “inactive”. In the case of `CN[C@@H]1[C@@H](O)[C@@H](O[C@@H]2[C@H](O)[C@@H](O[C@H]3O[C@H]([C@@H](C)O)[C@@H](O)[C@H](O)[C@H]3N)[C@H](N)C[C@@H]2N)OC[C@]1(C)O`, the cytotoxicity call is reported as “inactive”. With `N#C[C@H](O[C@@H]1O[C@H](CO)[C@@H](O)[C@H](O)[C@H]1O)c1ccc(O)cc1` the cytotoxicity call was “inactive”. For `CC(=O)N1CCCC[C@]12CCNC2`, the cytotoxicity call was “inactive”. In the case of `NC(=O)[C@H]1CNC(=O)C1`, the cytotoxicity call is reported as “inactive”. `CCN1CCN(c2nc([N+](=O)[O-])nn2C)CC1` was tested, and the cytotoxicity call was “inactive”. With `[NH2][Pt]1([NH2])[O]C(=O)C2(CCC2)C(=O)[O]1` the cytotoxicity call was “inactive”. For `CCC(=O)CCCCC[C@@H]1NC(=O)[C@H]2CCCCN2C(=O)[C@H]([C@@H](C)CC)NC(=O)[C@H](Cc2cn(OC)c3ccccc23)NC1=O`, the cytotoxicity call was “active”. In the case of `O=C([O-])c1ccccc1-c1c2cc(Br)c(=O)cc-2oc2[c]([Hg][OH])c([O-])c(Br)cc12.[Na+].[Na+]`, the cytotoxicity call is reported as “inactive”. In the case of `O=C(O)c1ccc(=O)[nH]c1`, the cytotoxicity call is reported as “inactive”. For `O=C1CC(=O)N(Cc2ccccc2)C(=O)N1`, the cytotoxicity call was “inactive”. In the case of `CC(=O)O[C@H]1C(=O)[C@]2(C)[C@@H](O)C[C@H]3OC[C@@]3(OC(C)=O)[C@@H]2[C@H](OC(=O)c2ccccc2)[C@]2(O)C[C@H](O)C(C)=C1C2(C)C`, the cytotoxicity call is reported as “active”. For `CN(C)C(=O)Oc1ccc[n+](C)c1.[Br-]`, the cytotoxicity call was “active”. In the case of `CC(C)c1csc(CCN)n1`, the cytotoxicity call is reported as “inactive”. `CC(C)Oc1ncccc1CN` was tested, and the cytotoxicity call was “inactive”. With `CO[C@@H]1[C@H](OC(=O)NC(=O)CCl)CC[C@]2(CO2)[C@H]1[C@@]1(C)O[C@@H]1CC=C(C)C` the cytotoxicity call was “inactive”. With `C[C@@H](N)Cc1ccc(O)cc1` the cytotoxicity call was “inactive”. For `O=C1CO[C@H]2CNC[C@@H]2N1CC1CCCC1`, the cytotoxicity call was “inactive”. `COC(=O)[C@H]1CNCCN1c1ccccc1` was tested, and the cytotoxicity call was “inactive”. `C[C@@H]1CN([C@@H](C)CO)C(=O)c2cc(NC(=O)Nc3ccccc3)ccc2O[C@@H](C)CCCCO[C@H]1CN(C)C(=O)Oc1ccccc1` was tested, and the cytotoxicity call was “inactive”. `Cc1cccc([C@H](CN)N(C)C)c1` was tested, and the cytotoxicity call was “inactive”. With `N[C@@H](c1ccccc1)[C@@H](N)c1ccccc1` the cytotoxicity call was “inactive”. In the case of `COc1cc2c(cc1OC)C1C(=O)c3ccc4c(c3OC1CO2)CC(C(C)C)O4` (configuration not stated), the cytotoxicity call is reported as “active”. For `COc1cccc(C=O)c1OC`, the cytotoxicity call was “inactive”. In the case of `CN1C[C@H]2CON[C@@H]2C1`, the cytotoxicity call is reported as “inactive”. `COc1ccc(OC(=O)N(C)C[C@@H]2OCc3ccccc3-c3c(n(C)c4ccccc34)C(=O)N([C@H](C)CO)C[C@H]2C)cc1` was tested, and the cytotoxicity call was “inactive”. `C=C1[C@H]2CC[C@H]3[C@]4(C)C[C@H](O[C@H]5O[C@@H](CO)[C@@H](OS(=O)(=O)O)[C@H](OS(=O)(=O)O)[C@H]5OC(=O)CC(C)C)C[C@@H](C(=O)O)[C@H]4CC[C@]3(C2)[C@H]1O` was tested, and the cytotoxicity call was “inactive”. For `Cc1cc(C(=O)N2CC[C@H]3[C@@H]2CCN3C)no1`, the cytotoxicity call was “inactive”. `Cc1o[nH]c(=O)c1C[C@@H](N)C(=O)O` was tested, and the cytotoxicity call was “inactive”. In the case of `O=c1[nH]c2ccccc2n1C1CCN(CCCC(c2ccc(F)cc2)c2ccc(F)cc2)CC1`, the cytotoxicity call is reported as “active”. With `CN(C)C(=O)Oc1cccc([N+](C)(C)C)c1.COS(=O)(=O)[O-]` the cytotoxicity call was “inactive”. `C[C@@H]1CN([C@H](C)CO)C(=O)CCCn2nncc2CO[C@@H]1CN(C)C(=O)Oc1ccc2ccccc2c1` was tested, and the cytotoxicity call was “inactive”. With `C[N+](C)(C)C[C@H]1CCC[C@@H]1O` the cytotoxicity call was “inactive”. For `C=C[C@H]1CN2CC[C@@H]1C[C@@H]2CO`, the cytotoxicity call was “inactive”. With `COc1ccc2c(c1O)-c1c(OC)c(OC)cc3c1C(C2)N(C)CC3` (configuration not stated) the cytotoxicity call was “inactive”. With `CC1=C[C@H]2O[C@@H]3[C@H](O)[C@@H](O[C@H]4O[C@H](CO)[C@@H](O)[C@H](O)[C@H]4O)[C@](C)([C@@]2(CO)CC1)[C@]31CO1` the cytotoxicity call was “active”. `CC[C@@H](C)C(=O)O[C@@H]1C[C@@]2(C)[C@H](c3ccoc3)OC(=O)C[C@]23O[C@@]2(C)O[C@]34[C@H](OC(=O)C(C)C)[C@@]3(O)[C@@H](OC(=O)[C@@]5(C)O[C@@H]5C)[C@@]5(C)C[C@]3(O)[C@@](C)([C@H]5CC(=O)OC)[C@@]14O2` was tested, and the cytotoxicity call was “inactive”. In the case of `O=C1C2CCN(CC2)C1(CO)CO`, the cytotoxicity call is reported as “inactive”. For `O=C(NC(=O)c1c(F)cccc1F)Nc1cc(Cl)c(OC(F)(F)C(F)C(F)(F)F)cc1Cl` (configuration not stated), the cytotoxicity call was “active”. With `CN[C@@H]1[C@@H](O)[C@@H](O[C@@H]2[C@@H](O)[C@H](O[C@H]3O[C@H](CN)CC[C@H]3N)[C@@H](N)C[C@H]2N)OC[C@]1(C)O.CN[C@@H]1[C@@H](O)[C@@H](O[C@@H]2[C@@H](O)[C@H](O[C@H]3O[C@H]([C@@H](C)N)CC[C@H]3N)[C@@H](N)C[C@H]2N)OC[C@]1(C)O.CN[C@@H]1[C@@H](O)[C@@H](O[C@@H]2[C@@H](O)[C@H](O[C@H]3O[C@H]([C@@H](C)NC)CC[C@H]3N)[C@@H](N)C[C@H]2N)OC[C@]1(C)O` the cytotoxicity call was “inactive”. `N#C[C@@]12[C@H]3CC=C[C@@H]1N2CC3` (some centres not stated) was tested, and the cytotoxicity call was “inactive”. For `COP(=S)(OC)Oc1ccc([N+](=O)[O-])cc1`, the cytotoxicity call was “inactive”. With `CCN1C[C@]2(COC)CC[C@@H](OC)[C@@]34[C@@H]2[C@@H](OC)[C@@H]([C@@H]13)[C@]1(OC(C)=O)C[C@@H](OC)[C@@]2(O)C[C@H]4[C@@H]1[C@H]2OC(=O)c1ccc(OC)cc1` the cytotoxicity call was “inactive”. For `N#Cc1c(Cl)c(Cl)c(Cl)c(C#N)c1Cl`, the cytotoxicity call was “active”. For `C1CCN2C(C3N4CCCCN34)N2C1` (configuration not stated), the cytotoxicity call was “inactive”. With `COc1ccc(Cc2nccc3cc(OC)c(OC)cc23)cc1OC.Cl` the cytotoxicity call was “active”. In the case of `CN1C[C@@H]2CNC[C@@H]2C1=O`, the cytotoxicity call is reported as “inactive”. With `CC[C@@]1(O)C[C@H](O[C@H]2C[C@H](N(C)C)[C@H](O)[C@H](C)O2)c2c(cc3c(c2O)C(=O)c2c(O)ccc(O)c2C3=O)[C@H]1C(=O)OC` the cytotoxicity call was “active”. `O=c1[nH]c2ccccc2n1CCCN1CCC(n2c(=O)[nH]c3cc(Cl)ccc32)CC1` was tested, and the cytotoxicity call was “inactive”. `CCC(C(=O)[O-])C1CCC(C)C(C(C)C(O)C(C)C(=O)C(CC)C2OC3(C=CC(O)C4(CCC(C)(C5CCC(O)(CC)C(C)O5)O4)O3)C(C)CC2C)O1.[Na+]` (configuration not stated) was tested, and the cytotoxicity call was “active”. In the case of `C/C=C(/C)C(=O)O[C@H]1CC[C@@]2(C)[C@@H]3CC[C@H]4[C@]5(O)C[C@H](O)[C@@]6(O)[C@@H](CN7C[C@@H](C)CC[C@H]7[C@@]6(C)O)[C@]5(O)C[C@@]42O[C@@]13O`, the cytotoxicity call is reported as “inactive”. `CCN1C[C@]23CNC[C@@H](C[C@H]2S1(=O)=O)O3` was tested, and the cytotoxicity call was “inactive”. With `CCNC(=O)[C@H]1O[C@@H](n2cnc3c(N)ncnc32)[C@H](O)[C@@H]1O` the cytotoxicity call was “inactive”. `COc1ccc(OC(=O)N(C)C[C@H]2OCc3ccccc3-c3c(n(C)c4ccccc34)C(=O)N([C@H](C)CO)C[C@H]2C)cc1` was tested, and the cytotoxicity call was “inactive”. With `C[N+](C)(C)CCCl` the cytotoxicity call was “inactive”. `COc1ccc2[nH]cc(CCN)c2c1` was tested, and the cytotoxicity call was “inactive”. In the case of `[N-]=[N+]=CC(=O)OCC(N)C(=O)O` (configuration not stated), the cytotoxicity call is reported as “active”. `CCCCCCCCCCCCCC(=O)O[C@@H]1[C@@H](C)[C@@]2(O)[C@@H](C=C(CO)C[C@]3(O)C(=O)C(C)=C[C@@H]23)[C@@H]2C(C)(C)[C@]12OC(C)=O` was tested, and the cytotoxicity call was “active”. `c1cc(N2CCNCC2)ccn1` was tested, and the cytotoxicity call was “inactive”. In the case of `OC[C@H]1O[C@@H](Oc2ccc(/C=C/c3cc(O)cc(O)c3)cc2O)[C@H](O)[C@@H](O)[C@@H]1O`, the cytotoxicity call is reported as “inactive”. With `C[C@@H]1CN([C@H](C)CO)C(=O)CCCn2cc(nn2)CO[C@@H]1CN(C)C(=O)Oc1ccc2ccccc2c1` the cytotoxicity call was “inactive”. With `Clc1nc(N2CCNCC2)c2[nH]cnc2n1` the cytotoxicity call was “inactive”. `C[C@@H](N)Cc1c[nH]c2ccc(O)cc12` was tested, and the cytotoxicity call was “inactive”. For `Cc1ccc(OC(=O)N(C)C[C@@H]2OCc3ccccc3-c3c(n(C)c4ccccc34)C(=O)N([C@H](C)CO)C[C@@H]2C)cc1`, the cytotoxicity call was “inactive”. For `CC(C)[C@H]1CNC(=O)C1`, the cytotoxicity call was “inactive”. `CNC(=O)Oc1ccc2c(c1)C1(C)CCN(C)C1N2C.O=S(=O)(O)O` (configuration not stated) was tested, and the cytotoxicity call was “active”. In the case of `[N-]=[N+]=NCC(=O)Nc1ccon1`, the cytotoxicity call is reported as “inactive”. `C#CC1(O)CCC2C3CCC4=CC(=O)CCC4(C)C3CCC21C` (configuration not stated) was tested, and the cytotoxicity call was “active”. In the case of `c1cnc2[nH]cc(CN3CCNCC3)c2c1`, the cytotoxicity call is reported as “inactive”. In the case of `CN1CCOC[C@]2(CCCNC2)C1`, the cytotoxicity call is reported as “inactive”. For `C/C(=C\[C@@H](N)C(=O)O)CP(=O)(O)O`, the cytotoxicity call was “inactive”. With `CN1CCCN(Cc2ccc(CN)cc2)CC1` the cytotoxicity call was “inactive”. `O=[N+]([O-])O[C@@H]1CO[C@H]2[C@@H]1OC[C@@H]2O` was tested, and the cytotoxicity call was “inactive”. `C=C1[C@@H](C)[C@H]2[C@H](Cc3ccccc3)NC(=O)[C@]23[C@H](OC(C)=O)/C=C/[C@](C)(O)C(=O)[C@@H](C)C/C=C/[C@H]3[C@@H]1O` was tested, and the cytotoxicity call was “active”. For `O=C(O)C(Cl)Cl`, the cytotoxicity call was “inactive”. With `CN1[C@@H]2CC[C@H]1C[C@H](O)C2` the cytotoxicity call was “inactive”. In the case of `C[C@@H]1NC[C@@H]2CCCN2C1=O`, the cytotoxicity call is reported as “inactive”. `OCc1ccc2c(c1)OCO2` was tested, and the cytotoxicity call was “inactive”. For `CN(CC[C@H](N)CC(=O)N[C@H]1C=C[C@@H](n2ccc(N)nc2=O)O[C@@H]1C(=O)O)C(=N)N`, the cytotoxicity call was “inactive”. `CC(C)=CCCC1(C)C=Cc2c(O)c3c(c(CC=C(C)C)c2O1)OC12C(=CC4CC1C(C)(C)OC2(CC=C(C)C(=O)O)C4=O)C3=O` (configuration not stated) was tested, and the cytotoxicity call was “active”. For `O=C(O)C=CC(=O)O.c1ccc2nc(N3CCNCC3)ccc2c1`, the cytotoxicity call was “active”. For `C[C@]12CC/C(=N\OCCN)C[C@@H]1C(=O)C[C@@H]1[C@@H]2CC[C@]2(C)C(=O)CC[C@@H]12`, the cytotoxicity call was “inactive”. `CC1CC(C)C(=O)C(C(O)CC2CC(=O)NC(=O)C2)C1` (configuration not stated) was tested, and the cytotoxicity call was “active”. `CC12CCC3C(CCC4(O)CC(O)CCC34C=O)C1(O)CCC2C1=CC(=O)OC1` (configuration not stated) was tested, and the cytotoxicity call was “active”. With `CC(=O)Oc1ccc(C=Cc2cc(OC(C)=O)cc(OC(C)=O)c2)cc1` the cytotoxicity call was “inactive”.
